The values below come from PubChem BioAssay (Tox21).

Structures are written as SMILES. Results filed as inconclusive are left out. Unmarked numbers belong to inactive results. Calls of active or inactive are those of the source. The call rests on the fitted dose curve; in most records, active means well fitted cell-killing curve with a large enough effect in the repeat runs; inconclusive means weak or mixed curves, or effect the other way; inactive means flat fitted curve, though single readings scatter.
On the % scale 0 is the no-effect control and ±100 the full control effect; potency means the concentration at half of the fitted maximal effect.

The nature of this experiment: qHTS assay to identify small molecule antagonists of the estrogen receptor alpha (ER-alpha) signaling pathway using the BG1 cell line in the presence of 0.1 nM 17-beta-estradiol - cell viability counter screen (AID 1259241). Further: nearly all actives have a fitted effect of over 40% in size. As to conditions: VM7Luc4E2 (BG1) viability, CellTiter-Fluor protease, 22 h, 0.1 nM estradiol agonist added; series mostly up to 92.4 µM; activity change, negative = cytotoxicity: at the top concentration. An excerpt:
National Center for Advancing Translational Sciences [NCATS]
NIH Chemical Genomics Center [NCGC]
U.S. Environmental Protection Agency [EPA]
National Institutes of Environmental Health Sciences [NIEHS]
National Toxicology Program [NTP]
U.S. Food and Drug Administration [FDA]
Estrogen receptor (ER), a member of the nuclear hormone receptor plays an important role in development, metabolic homeostasis and reproduction. Two subtypes of ER, ER-alpha and ER-beta, have similar expression patterns with some uniqueness in both types. Endocrine disrupting chemicals (EDCs) and their interactions with steroid hormone receptors like ER causes disruption of normal endocrine function. Therefore, it is important to understand the effect of environmental chemicals in ER signaling pathway. For identifying ER antagonists, VM7Luc4E2 cell line was used to screen against Tox21 compound libraries.
VM7Luc4E2 cell line (provided by Denison MS, University of California) endogenously express full-length ER-alpha and is stably transfected with a plasmid containing four estrogen responsive elements (ERE) upstream of a luciferase reporter gene. The current screening for identification of ER-alpha inhibitors against Tox21 compound libraries used lower concentration (0.1 nM) of 17beta-Estradiol as a stimulator. The cytotoxicity of the Tox21 compound libraries against VM7Luc4E2 cell line was tested by measuring live-cell protease activity using CellTiter-Fluor assay in the same wells.
Tox21 Assay Protocol Summary:
VM7Luc4E2 cells were cultured in phenol red free assay medium containing 10% charcoal stripped FBS for 5 days prior to the assay. The cells were dispensed at 4,000 cells/well in 4 uL of assay medium into white wall/solid-bottom 1536-well plates (Corning Life Sciences, Corning, NY) using a Multidrop Combi (ThermoFisher Scientific, Waltham, MA) dispenser. After the assay plates were incubated at 37C and 5% CO2 for 24 hr, 23 nL of compounds dissolved in DMSO, positive controls or DMSO only was transferred to the assay plates by a Pintool station (Kalypsys, San Diego, CA). The transfer of compounds was followed by the addition of 1 uL of 0.1 nM (final concentration) agonist (17beta-Estradiol)/assay medium using a Flying Reagent Dispenser (FRD, Aurora Discovery, San Diego, CA). The plates were incubated at 37C and 5% CO2 for 22 hr. For cytotoxicity assay, 1 uL of CellTiter-Fluor reagent (Promega Corporation, Madison, WI) was added to each well using the FRD and after 30 min incubation at 37C and 5% CO2, The fluorescence intensity was measured using ViewLux plate reader (PerkinElmer, Shelton, CT).
`CCOC(=O)c1ccc(I)cc1`: the “activity change, negative = cytotoxicity” value is 5.54%.

`CN1CC(=O)N2[C@H](c3ccc4c(c3)OCO4)c3[nH]c4ccccc4c3C[C@@H]2C1=O`: the “activity change, negative = cytotoxicity” value is 2.24% [at 42.5 µM]. Take `O=C1Cc2cc(Cl)ccc2N1`: the “activity change, negative = cytotoxicity” value was 0.164% [at 42.5 µM].

Take `Brc1cc2ccccc2c2ccccc12`: the “activity change, negative = cytotoxicity” value was -16.8%. The same measure, in the same setting: as for `C=C(C)[C@@H]1CCC2=CCC[C@@H](C)[C@]2(C)C1`, the figure is -1.66%; as for `CN(C)CCC=C1c2ccccc2C=Cc2ccccc21`, -0.726% [at 42.5 µM]. On the same count and under the same terms, as for `O=C1c2ccccc2C(=O)C1c1nc2ccccc2c(Br)c1O`, the figure is -3.09%; as for `CC(=O)NC1(c2cccc(F)c2)CCN(CC[C@@]2(c3ccc(Cl)c(Cl)c3)CN(c3ccccc3)C(=O)CO2)CC1`, -18.3%. For the compound `CC1=C(Br)C(=O)C(Br)=C/C1=C(/c1ccccc1S(=O)(=O)O)c1cc(Br)c(O)c(Br)c1C`, the Potency was 18.6 µM (active). With `C1C[C@@H]2[C@H]3CC[C@H](C3)[C@@H]2C1`, the “activity change, negative = cytotoxicity” value is 2.59%.

Consider `CC(O)c1ccccc1` (stereo not given), for which the “activity change, negative = cytotoxicity” value was 1.67%.

Take `CCCCCCCC/C=C\CCCCCCCCO`: the “activity change, negative = cytotoxicity” value is 9.15%. Turning to `C[C@]1(Cn2ccnn2)[C@H](C(=O)O)N2C(=O)C[C@H]2S1(=O)=O`, the “activity change, negative = cytotoxicity” value is 1.1% [at 42.5 µM]. As for `CCCCCCC(C)(C)C(=O)O`, the “activity change, negative = cytotoxicity” value was 0.814%. Take `CC(C)C(O)(c1ccc(OC(F)(F)F)cc1)c1cncnc1` (stereo not given): the “activity change, negative = cytotoxicity” value is 17.9%. Take `C[C@@H](CN(C)C)CN1c2ccccc2Sc2ccccc21`: the “activity change, negative = cytotoxicity” value is 0.11% [at 42.5 µM].

For the compound `CC(CO)CO`, the “activity change, negative = cytotoxicity” value was -8.73%. As for `CC1(CN2CCC(n3c(=O)[nH]c4ccccc43)CC2)OCc2ccccc2-n2cccc21` (stereo not given), the “activity change, negative = cytotoxicity” value was -25.5% [at 42.5 µM]. On the same count and under the same terms, as for `COC(=O)CCS`, the figure is 0%.

Turning to `Nc1nnc(-c2ccc([N+](=O)[O-])o2)o1`, the Potency is 61.1 µM (active). As for `Cc1ccc(Cl)c(Nc2ccccc2C(=O)O)c1Cl`, the “activity change, negative = cytotoxicity” value is 2.37% [at 42.5 µM]. On the same count and under the same terms, as for `Cc1ccc(OC(=O)c2ccccc2O)cc1`, the figure is -0.0732%; as for `CN(C)CCN1C(=O)c2ccccc2N(C)c2ccccc21`, -3.23% [at 42.5 µM]; as for `CCC(C)COC(=O)CC(C)C` (stereo not given), -10.2%. With `O=c1[nH]ncc2ccccc12`, the “activity change, negative = cytotoxicity” value was 0%. Still for that read-out and setting: as for `C=C(C)C(=O)OCCOCCOC(=O)C(=C)C`, the figure is -2.45%; as for `CCCCN(CCCC)C(C(N)=O)c1ccc(OC)cc1` (stereo not given), 3.29% [at 42.5 µM]; as for `CCOC(=O)c1ccccc1C(=C1C=C(Br)C(=O)C(Br)=C1)c1cc(Br)c(O)c(Br)c1`, -3.51% [at 42.5 µM]. For `Nc1ncnc2c1ncn2[C@H]1CC[C@@H](CO)O1`, the “activity change, negative = cytotoxicity” value was -1.98%.

Regarding `CC(=O)Nc1cc(S(=O)(=O)O)cc2cc(S(=O)(=O)O)c(N=Nc3ccccc3)c(O)c12`, the Potency is 19.3 µM (active). Turning to `Nc1cccc2c1CN(C1CCC(=O)NC1=O)C2=O` (stereo not given), the “activity change, negative = cytotoxicity” value is 3.43% [at 42.5 µM]. The same measure, in the same setting: as for `C/C=C(/C(=C/C)c1ccc(O)cc1)c1ccc(O)cc1`, the figure is 2.13% [at 42.5 µM]. For the compound `C/C=C/C=C/C=O`, the “activity change, negative = cytotoxicity” value is 1.99%. Consider `O=C1C(=O)c2ccccc2C(O)=C1C1CCC(c2ccc(Cl)cc2)CC1` (stereo not given), for which the Potency was 26.6 µM (active). For `C=C1CCC2CC1C2(C)C` (stereo not given), the “activity change, negative = cytotoxicity” value was -2.49%. Still for that read-out and setting: as for `O=c1cc(-c2ccccc2)oc2ccc3ccccc3c12`, the figure is 0.344%; as for `CCCCCCCCOc1ccc(C(=O)O)cc1`, 0%. For the compound `CCOC(C)=O`, the “activity change, negative = cytotoxicity” value was 7.81%.

Turning to `Nc1ccc(N=Nc2ccccc2)c(N)c1`, the Potency is 26.7 µM (active).

For `C=CCc1ccccc1OCC(O)CNC(C)C` (stereo not given), the “activity change, negative = cytotoxicity” value is -0.379% [at 42.5 µM].
